# A selection: hits, their analogues and other compounds. The true share with any hit is near 1.1%.
# NCOA3 inh: inhibitors of human steroid receptor coactivator 3 (SRC3); inhibition, % at 3.6 µM; 360,000 tested, 0.17% active; HEK293 GAL4-SRC3 luciferase reporter, luminescence; Q9Y6Q9;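 active = inhibition above a per-campaign cutoff, the mean of all compounds plus 3 SD, cut at about 60% in these data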;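 note: 0% = DMSO-treated cells and 100% = gossypol-treated cells at 36 µM; higher means less SRC3-driven luciferase light from the GAL4 reporter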
# NR5A2 inv ag: suppresses constitutive activity of human LRH-1; O00482; HEK293T StAR-luciferase reporter, LRH-1 transfected, 24 h; inhibition, % at 3.6 µM; 360,000 tested, 0.13% active; AID 602396;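 active = inhibition above the mean inhibition of all tested compounds plus 3 SD, cut at about 73% in these data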;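 note: 0% = DMSO wells and 100% = reporter-only cells lacking LRH-1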
# NR2F2 inh: inhibitors of human COUP-TFII (NR2F2). P24468. HEK293T NGFI-A luciferase reporter, luminescence. inhibition, % at 8.6 µM. 370,000 tested, 0.7% active;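 active = inhibition above a per-plate cutoff, mean inhibition of test wells between control levels plus 3 SD, cut at about 38% in these data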;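 note: cells cotransfected with COUP-TFII expression vector driving the NGFI-A reporter; 0% = median of COUP-TF2 test wells and 100% = reporter-only cells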
# GalR3 antagonist: antagonists of human GalR3; O60755; HEK293 GalR3-CNG cAMP membrane potential fluorescence; galR3 body fused to GalR1 C-terminus; inhibition, % at 3 µM; 360,000 tested, 0.44% active;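 active = inhibition above the screen-wide average plus 3 SD, cut at about 13% in these data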;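 note: forskolin and galanin both at EC90 stimulate the cells; cAMP rise reported by CNG channel membrane potential dye signal; 0% = forskolin plus galanin with DMSO and 100% = forskolin alone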
# Target sequence (O60755 1-299 limits assumed): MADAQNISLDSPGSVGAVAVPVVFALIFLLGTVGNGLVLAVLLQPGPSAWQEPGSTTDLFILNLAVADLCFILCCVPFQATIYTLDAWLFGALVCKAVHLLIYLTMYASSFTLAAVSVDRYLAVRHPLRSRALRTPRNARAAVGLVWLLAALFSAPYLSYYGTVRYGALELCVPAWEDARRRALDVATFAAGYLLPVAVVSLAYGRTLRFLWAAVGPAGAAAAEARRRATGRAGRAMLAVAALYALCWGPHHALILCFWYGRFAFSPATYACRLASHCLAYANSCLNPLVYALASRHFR
# SRC2 inh: inhibits human steroid receptor coactivator 2; Q15596; HEK293 GAL4-SRC2 luciferase reporter, luminescence; inhibition, % at 9 µM; 370,000 tested, 0.17% active;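 active = inhibition above the mean inhibition of all tested compounds plus 3 SD, set per campaign, cut at about 52% in these data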;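 note: 0% = DMSO treated cells and 100% = cells given Gossypol at 36 µM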
# NCOA1 inh: inhibits human SRC1 coactivator | inhibition, % at 3.6 µM | AID 588354 | HEK293 GAL4-SRC1 luciferase reporter, luminescence | 360,000 tested, 0.12% active;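 active = inhibition above the campaign mean plus 3 SD, with each screening campaign given its own cutoff, cut at about 60% in these data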;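 note: 0% = DMSO treated cells and 100% = gossypol at 36 µM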
# Gal4-VP16 ctr: counter-screen for COUP-TFII antagonists: inhibitors of VP16. shares compounds with NR2F2 inh. HEK293 Gal4-VP16 luciferase reporter, luminescence. inhibition, % at 8.5 µM. 2,500 tested, 25% active. AID 687007; in the data active = inhibition above about 13%
# NR2F2 inh conf: COUP-TFII (NR2F2) inhibition, confirmation assay; shares compounds with NR2F2 inh; inhibition, % at 8.5 µM; 2,500 tested, 45% active; HEK293 NGFI-A luciferase reporter, luminescence; AID 687008;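 active = mean inhibition over three repeats above a set limit taken from the earlier primary screen, cut at about 38% in these data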;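 note: 100% = cells given the luciferase reporter alone without the COUP-TF2 vector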
# * hit, by the source's call; / = no result given.
SMILES,NCOA3 inh,NR5A2 inv ag,NR2F2 inh,GalR3 antagonist,SRC2 inh,NCOA1 inh,Gal4-VP16 ctr,NR2F2 inh conf
CN(C)c1cc(Nc2ccc(O)cc2)c([N+](=O)[O-])c2nonc12,13,-6,2,5,-27,-2,/,/
CC(C)(C)c1ccc(Oc2ccc(NC(=O)C3CC=CCC3C(=O)O)cc2)cc1 (stereo not drawn),19,50,91*,-1,78*,4,15*,-1
CC(C)(C)c1ccc(CC(=O)N2CCC2(C)C(=O)Nc2cnc3ccccc3c2)cc1 (stereo not drawn),4,-30,41*,-8,1,13,-5,12
CCCOc1ccc(Cn2cnc3ccccc32)cc1,15,45,38*,-5,17,0,-17,20
COc1cc(/C=N\NC(=O)c2ccc(-c3ccccc3)cc2)cc(OC)c1O,-11,6,-8,5,-33,-12,/,/
O=C(Nc1ccc(Br)cc1)OCCN1CCCC12CCC(c1ccccc1)CC2 (stereo not drawn),/,/,4,/,/,/,/,/
CC(=O)c1ccc(N2CCN(c3ccc(S(=O)(=O)NCCCN(C)C)cc3[N+](=O)[O-])CC2)cc1,23,-1,22,-9,18,13,/,/
COc1c(C(O)CC(C)C)ccc2c1C(=O)OCc1cc(C)cc(O)c1O2 (stereo not drawn),15,12,38*,-7,8,17,2,19
CC(C)N1C/C(=C/c2cccnc2)C(=O)/C(=C/c2cccnc2)C1,48,-5,-18,-1,-22,6,/,/
COc1ccccc1N(C)S(=O)(=O)c1ccc(C(=O)Nc2nc(C)cs2)cc1,15,4,40*,-8,20,9,-10,12
c1cc2c(cc1C1=NNC(=NC3CC3)SC1)OCCO2,66*,25,46*,1,61*,57,52*,76*
CCOC(=O)/C=C1\CN(Cc2cc(OC)c(OC)c(OC)c2)S(=O)(=O)c2ccccc21,13,-2,30,-2,-40,8,/,/
COc1ccc(CNC(=O)c2cccc(S(=O)(=O)N3CCCCC3)c2)cc1OC,6,29,64*,6,13,25,3,45*
CC(=O)c1ccc(NC(=O)NC2CCCCN(Cc3cccc(Cl)c3)C2=O)cc1 (stereo not drawn),/,/,25,/,10,/,/,/
COc1ccc(C(=O)c2ccccc2)c2c(O)ccc(C(=O)c3ccccc3)c12,18,27,43*,-3,32,17,5,63*
O=[N+]([O-])c1ccccc1C=Nn1c(-c2cc(-c3ccccc3)n[nH]2)n[nH]c1=S,/,/,-19,/,12,/,/,/
Cc1cc(Cl)c(S(=O)(=O)N2CCCC2)cc1OCC(=O)NC1CCCCC1,21,-16,62*,-2,19,-14,4,26
CCOc1ccc(-n2c(C)c(C(=O)OC)c3cc(O)ccc32)cc1,17,-10,8,-2,15,-19,/,/
O=S1(=O)c2ccc(Br)cc2OC[C@@H](Cc2ccccc2)N1Cc1cn(CCC2OCCO2)nn1,/,/,28,/,-9,/,/,/
COc1ccccc1N(C)S(=O)(=O)c1ccc(C(=O)Nc2cccc(S(=O)(=O)N3CCOCC3)c2)cc1,25,13,50*,0,24,6,4,26
CC(=O)c1cccc(N=c2scc(-c3ccc(S(=O)(=O)N4CCOCC4)cc3)n2CCO)c1,54,46,60*,114*,-5,26,4,65*
CN(c1ccc(Cl)cc1)c1cc(=O)n(C)c2ccccc12,27,-15,-27,-1,-39,5,/,/
Cc1ccc(/C=C2\SC(=S)N(CCCC(=O)NNC(=O)c3ccccc3O)C2=O)cc1,58,24,70*,3,88*,53,23*,39*
Cc1ccc(Cl)cc1N1CCN(C(=O)CN(C2CCCCC2)S(C)(=O)=O)CC1,-9,12,40*,-8,9,-4,3,13
Cc1ccc(-c2c[n+](Cc3cccc(Cl)c3)c3n2CCC3)cc1,34,24,38*,-3,11,16,4,8
SMILES,NCOA3 inh,NR5A2 inv ag,NR2F2 inh,GalR3 antagonist,SRC2 inh,NCOA1 inh,Gal4-VP16 ctr,NR2F2 inh conf
CC1C(=O)N(Cc2ccccc2F)c2ccccc2N1C(=O)c1c(F)cccc1F (stereo not drawn),16,-11,47*,-8,11,11,-5,18
CN(C(=O)c1cn(C)c2ccccc12)c1ccc(Oc2cccnc2)cc1,/,/,47*,-9,23,/,-3,37
CCOC(=O)c1cc2c(C)n(-c3ccc(OCC)cc3)c(C)c2ccc1=O,-5,-8,-2,-3,13,-16,/,/
CCCCOc1ccc(C(=O)NC2CCCCN(Cc3ccc(C)cc3)C2=O)cc1 (stereo not drawn),/,/,40*,/,19,/,-12,25
CCC1CCCCN1S(=O)(=O)c1ccc(NC(=O)c2ccncc2)cc1 (stereo not drawn),12,33,61*,-1,39,20,7,57*
COC(=O)c1ccc(S(=O)(=O)N2CCC(NC(=O)COc3ccc(F)cc3)CC2)cc1,/,/,-12,/,-5,/,/,/
CCOc1ccc(-n2c(SCC(=O)Nc3ccc(S(=O)(=O)Nc4cc(C)nc(C)n4)cc3)nnc2-c2ccco2)cc1,/,/,-13,/,-17,/,/,/
CCc1c(C)nc2ncnn2c1NCCc1ccc(Cl)cc1,33,27,47*,3,33,-7,1,18
Cc1c(C)c2cc(Cl)c(OCC(=O)Nc3ccccn3)cc2oc1=O,-28,-12,-18,-6,-13,-11,/,/
C[C@H](O)[C@@H]1CN2CCc3ccc(N4CCOCC4)cc3[C@@H]2C[C@@H]1N(C)CC1CCCCC1,/,/,-13,/,18,/,/,/
O=C1CCCC/C1=C/Nc1cccc(C(F)(F)F)c1,0,-23,-14,-1,-7,-16,/,/
Cc1ccc(NC(=O)CCC(=O)N/N=C/c2ccc([N+](=O)[O-])o2)cc1C,-2,0,-4,-4,-5,3,/,/
Cc1cc(C)n(CCNC(=O)c2cc(COc3ccc4ncccc4c3)on2)n1,12,19,23,-5,25,2,/,/
O=C(O)CSCC(=O)Nc1ccc(C2CCCCC2)cc1,74*,80*,90*,-6,91*,76*,83*,77*
O=C1CCC(C(=O)OCC(=O)c2ccccc2)N1 (stereo not drawn),6,-2,-5,-4,4,11,/,/
C=CCN1[C@H](C#N)[C@@H](c2ccc(C#Cc3cccc(OC)c3)cc2)[C@H]1CO,/,/,11,/,8,/,/,/
O=C(CN1C(=O)c2ccccc2S1(=O)=O)c1ccccc1Cl,20,12,63*,-3,57*,14,11,34

# Source: PubChem BioAssay (The Scripps Research Institute Molecular Screening Center)
